From the supplement of paper PMC6897291
Counter-ions that a name gives are not always drawn.

What was measured:
[1] = test system: U-2932; assay: growth inhibition by drug alone (1 - RLU/untreated control) (fraction); higher = stronger inhibition; details: 177Lu-lilotomab satetraxetan 0 ug/ml
Outline: (§1)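 RIVA or U-2932 cells, untreated or pretreated 18 h with a radiolabelled anti-CD37 antibody conjugate (~600 MBq/mg; 0.5 µg/ml RIVA, 1 µg/ml U-2932), were washed and seeded at 3,000 cells/well on plates pre-printed with the Selleck Cambridge Cancer Compound library. Doses were 10/100 nM (RIVA) or 10/1,000 nM (U-2932). RealTime-Glo luminescence was read daily from day 3 after 1 h at 37°C. Growth inhibition is 1 − RLU/mean of 48 untreated no-drug wells per plate.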

[2] = test system: RIVA; assay: as above; details: 177Lu-lilotomab satetraxetan 0 ug/ml
Outline: as §1

[3] = test system: U-2932; assay: growth inhibition by drug plus 177Lu-lilotomab satetraxetan (1 - RLU/untreated control) (fraction); higher = stronger inhibition; details: 177Lu-lilotomab satetraxetan 1 ug/ml
Outline: as §1

[4] = test system: RIVA; assay: as above; details: 177Lu-lilotomab satetraxetan 0.5 ug/ml
Outline: as §1

Compound | growth inhibition by drug alone ([1]; 10 nM, time (day): 3) | growth inhibition by drug alone ([1]; 10 nM, time (day): 4) | growth inhibition by drug alone ([1]; 10 nM, time (day): 5) | growth inhibition by drug alone ([1]; 10 nM, time (day): 6) | growth inhibition by drug alone ([1]; 1000 nM, time (day): 3) | growth inhibition by drug alone ([1]; 1000 nM, time (day): 4) | growth inhibition by drug alone ([1]; 1000 nM, time (day): 5) | growth inhibition by drug alone ([1]; 1000 nM, time (day): 6) | growth inhibition by drug alone ([2]; 10 nM, time (day): 3) | growth inhibition by drug alone ([2]; 10 nM, time (day): 4) | growth inhibition by drug alone ([2]; 10 nM, time (day): 5) | growth inhibition by drug alone ([2]; 10 nM, time (day): 6) | growth inhibition by drug alone ([2]; 100 nM, time (day): 3) | growth inhibition by drug alone ([2]; 100 nM, time (day): 4) | growth inhibition by drug alone ([2]; 100 nM, time (day): 5) | growth inhibition by drug alone ([2]; 100 nM, time (day): 6) | growth inhibition by drug plus 177Lu-lilotomab satetraxetan ([3]; 10 nM, time (day): 3) | growth inhibition by drug plus 177Lu-lilotomab satetraxetan ([3]; 10 nM, time (day): 4) | growth inhibition by drug plus 177Lu-lilotomab satetraxetan ([3]; 10 nM, time (day): 5) | growth inhibition by drug plus 177Lu-lilotomab satetraxetan ([3]; 10 nM, time (day): 6) | growth inhibition by drug plus 177Lu-lilotomab satetraxetan ([3]; 1000 nM, time (day): 3) | growth inhibition by drug plus 177Lu-lilotomab satetraxetan ([3]; 1000 nM, time (day): 4) | growth inhibition by drug plus 177Lu-lilotomab satetraxetan ([3]; 1000 nM, time (day): 5) | growth inhibition by drug plus 177Lu-lilotomab satetraxetan ([3]; 1000 nM, time (day): 6) | growth inhibition by drug plus 177Lu-lilotomab satetraxetan ([4]; 10 nM, time (day): 3) | growth inhibition by drug plus 177Lu-lilotomab satetraxetan ([4]; 10 nM, time (day): 4) | growth inhibition by drug plus 177Lu-lilotomab satetraxetan ([4]; 10 nM, time (day): 5) | growth inhibition by drug plus 177Lu-lilotomab satetraxetan ([4]; 10 nM, time (day): 6) | growth inhibition by drug plus 177Lu-lilotomab satetraxetan ([4]; 100 nM, time (day): 3) | growth inhibition by drug plus 177Lu-lilotomab satetraxetan ([4]; 100 nM, time (day): 4) | growth inhibition by drug plus 177Lu-lilotomab satetraxetan ([4]; 100 nM, time (day): 5) | growth inhibition by drug plus 177Lu-lilotomab satetraxetan ([4]; 100 nM, time (day): 6)
c1ccc2c(CCNc3ccc(Nc4ccncc4)cc3)c[nH]c2c1 | 0.0584 | 0.057 | 0.0439 | -0.174 | 0.0747 | 0.114 | 0.115 | -0.0134 | -0.0529 | -0.0355 | -0.189 | -0.337 | -0.226 | -0.135 | -0.248 | -0.272 | 0.0442 | 0.058 | 0.101 | 0.125 | 0.0679 | 0.191 | 0.21 | 0.292 | 0.249 | 0.475 | 0.497 | 0.5 | 0.12 | 0.259 | 0.278 | 0.294
Cc1ccc(-n2nc(C(C)(C)C)cc2NC(=O)Nc2ccc(OCCN3CCOCC3)c3ccccc23)cc1 [BIRB 796 (Doramapimod)] | 0.238 | 0.206 | 0.0293 | 0.0019 | 0.274 | 0.272 | 0.208 | 0.2 | 0.117 | 0.131 | 0.0641 | -0.0577 | -0.00598 | 0.0829 | 0.0349 | -0.0954 | 0.173 | 0.182 | 0.252 | 0.301 | 0.273 | 0.29 | 0.32 | 0.408 | 0.669 | 0.691 | 0.702 | 0.711 | 0.407 | 0.527 | 0.521 | 0.528
CC(=O)[C@]1(O)Cc2c(O)c3c(c(O)c2[C@@H](O[C@H]2C[C@H](N)[C@H](O)[C@H](C)O2)C1)C(=O)c1ccccc1C3=O [Idarubicin HCl] | 0.517 | 0.599 | 0.684 | 0.751 | 0.962 | 0.973 | 0.977 | 0.98 | 0.685 | 0.744 | 0.786 | 0.827 | 0.781 | 0.825 | 0.851 | 0.883 | 0.584 | 0.712 | 0.817 | 0.881 | 0.972 | 0.979 | 0.981 | 0.985 | 0.924 | 0.947 | 0.964 | 0.971 | 0.831 | 0.89 | 0.913 | 0.939
CCCCCOC(=O)Nc1nc(=O)n([C@@H]2O[C@H](C)[C@@H](O)[C@H]2O)cc1F [Capecitabine (Xeloda)] | -0.0672 | -0.0894 | -0.0926 | -0.0992 | -0.0819 | -0.0438 | -0.0714 | 0.0681 | -0.345 | -0.321 | -0.354 | -0.36 | -0.381 | -0.792 | -0.367 | -0.436 | -0.101 | -0.0507 | 0.0153 | 0.0328 | -0.139 | -0.0798 | -0.0339 | 0.114 | 0.468 | 0.533 | 0.549 | 0.549 | 0.378 | 0.466 | 0.465 | 0.483
S=C(NCc1ccc2c(c1)OCO2)N1CCN(c2ncnc3c2oc2ccccc23)CC1 [Amuvatinib (MP-470)] | 0.138 | 0.0926 | -0.0674 | -0.0914 | 0.459 | 0.471 | 0.474 | 0.434 | 0.0683 | 0.0587 | 0.0228 | -0.162 | 0.05 | 0.0617 | 0.0713 | 0.0541 | 0.0425 | 0.101 | 0.162 | 0.177 | 0.465 | 0.477 | 0.498 | 0.561 | 0.627 | 0.668 | 0.684 | 0.68 | 0.641 | 0.642 | 0.661 | 0.677
CN(CCOc1ccc(CC2SC(=O)NC2=O)cc1)c1ccccn1 (centres undefined) [Rosiglitazone (Avandia)] | 0.068 | 0.0368 | -0.0298 | -0.117 | -0.0124 | 0.0197 | -0.0667 | -0.236 | -0.0381 | -0.0305 | -0.0979 | -0.42 | -0.131 | -0.086 | -0.0959 | -0.219 | -0.0122 | 0.00577 | 0.0405 | 0.0655 | -0.0752 | 0.0366 | 0.0101 | 0.078 | 0.409 | 0.548 | 0.564 | 0.587 | 0.382 | 0.504 | 0.532 | 0.523
CO[C@H]1C[C@@H]2CC[C@@H](C)[C@@](O)(O2)C(=O)C(=O)N2CCCC[C@H]2C(=O)O[C@H]([C@H](C)C[C@@H]2CC[C@@H](OC(=O)C(C)(CO)CO)[C@H](OC)C2)CC(=O)[C@H](C)/C=C(\C)[C@@H](O)[C@@H](OC)C(=O)[C@H](C)C[C@H](C)/C=C/C=C/C=C/1C [Temsirolimus (Torisel)] | 0.777 | 0.721 | 0.634 | 0.594 | 0.733 | 0.73 | 0.677 | 0.63 | 0.78 | 0.785 | 0.769 | 0.7 | 0.803 | 0.83 | 0.833 | 0.812 | 0.68 | 0.614 | 0.579 | 0.568 | 0.648 | 0.681 | 0.651 | 0.651 | 0.842 | 0.865 | 0.86 | 0.839 | 0.846 | 0.883 | 0.885 | 0.887
